Experimental data taken from the supplement of paper PMC9694430.

Tests used:
Test in all cases: thermal shift delta Tm vs DMSO control; higher = stronger stabilization (binding)
Conditions in all cases: 12.5 µM; protein concentration 2 µM
LOC_OS01G57100-cb003 = test system: LOC_OS01G57100-cb003
Procedure, shortened: (§1)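 Rice kinase domain constructs, made in E. coli and purified, were placed in 96-well plates at 2 μM in 19.5 μl of 100 mM potassium phosphate pH 7.5, 150 mM NaCl, 10% glycerol and 5 × SYPRO Orange, with compound in DMSO. A temperature ramp from 25°C to 95°C at 0.05°C/s was used for differential scanning fluorimetry. The melting temperature shift is a triplicate mean compared with DMSO-only protein, derived from Boltzmann fits.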

LOC_OS01G60330-cb001 = test system: LOC_OS01G60330-cb001
Procedure, shortened: as §1

LOC_OS01G60700-cb002 = test system: LOC_OS01G60700-cb002
Procedure, shortened: as §1

LOC_OS01G63280-cb003 = test system: LOC_OS01G63280-cb003
Procedure, shortened: as §1

LOC_OS01G67340-cb003 = test system: LOC_OS01G67340-cb003
Procedure, shortened: as §1

LOC_OS01G70970-cb002 = test system: LOC_OS01G70970-cb002
Procedure, shortened: as §1

LOC_OS02G07810-cb001 = test system: LOC_OS02G07810-cb001
Procedure, shortened: as §1

LOC_OS02G08530-cb003 = test system: LOC_OS02G08530-cb003
Procedure, shortened: as §1

LOC_OS02G14120-cb001 = test system: LOC_OS02G14120-cb001
Procedure, shortened: as §1

LOC_OS02G17970-cb001 = test system: LOC_OS02G17970-cb001
Procedure, shortened: as §1

LOC_OS02G45750-cb003 = test system: LOC_OS02G45750-cb003
Procedure, shortened: as §1

LOC_OS02G54510-cb004 = test system: LOC_OS02G54510-cb004
Procedure, shortened: as §1

LOC_OS03G04050-cb001 = test system: LOC_OS03G04050-cb001
Procedure, shortened: as §1

LOC_OS03G12390-cb001 = test system: LOC_OS03G12390-cb001
Procedure, shortened: as §1

LOC_OS03G27990-cb004 = test system: LOC_OS03G27990-cb004
Procedure, shortened: as §1

LOC_OS03G50450-cb001 = test system: LOC_OS03G50450-cb001
Procedure, shortened: as §1

LOC_OS03G50810-cb003 = test system: LOC_OS03G50810-cb003
Procedure, shortened: as §1

LOC_OS04G35114-cb001 = test system: LOC_OS04G35114-cb001
Procedure, shortened: as §1

LOC_OS04G38480-cb003 = test system: T1, LOC_OS04G38480-cb003
T1 sequence (whole entry): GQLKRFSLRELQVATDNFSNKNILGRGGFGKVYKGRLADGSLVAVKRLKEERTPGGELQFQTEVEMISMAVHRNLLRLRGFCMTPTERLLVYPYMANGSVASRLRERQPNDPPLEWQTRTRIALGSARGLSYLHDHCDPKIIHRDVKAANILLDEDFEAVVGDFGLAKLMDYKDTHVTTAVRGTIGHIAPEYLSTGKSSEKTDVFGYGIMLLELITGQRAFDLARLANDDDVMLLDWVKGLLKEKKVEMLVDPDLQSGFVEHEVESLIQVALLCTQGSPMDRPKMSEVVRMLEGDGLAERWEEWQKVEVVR
Procedure, shortened: as §1

LOC_OS04G41100-cb001 = test system: T2, LOC_OS04G41100-cb001
T2 sequence (whole entry): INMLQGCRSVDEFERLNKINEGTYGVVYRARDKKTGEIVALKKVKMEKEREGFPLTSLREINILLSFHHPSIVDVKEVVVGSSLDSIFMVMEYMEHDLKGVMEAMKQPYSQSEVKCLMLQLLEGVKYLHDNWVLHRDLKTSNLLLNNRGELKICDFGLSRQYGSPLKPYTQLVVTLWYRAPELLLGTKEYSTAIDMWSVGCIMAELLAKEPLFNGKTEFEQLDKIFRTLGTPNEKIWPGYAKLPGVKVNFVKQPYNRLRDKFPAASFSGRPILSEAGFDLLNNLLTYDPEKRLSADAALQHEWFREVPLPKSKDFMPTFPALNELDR
Procedure, shortened: as §1
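Also: purified Escherichia coli-expressed rice kinase domain construct.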

| Structure (SMILES) | thermal shift delta Tm (LOC_OS01G57100-cb003) [°C] | thermal shift delta Tm (LOC_OS01G60330-cb001) [°C] | thermal shift delta Tm (LOC_OS01G60700-cb002) [°C] | thermal shift delta Tm (LOC_OS01G63280-cb003) [°C] | thermal shift delta Tm (LOC_OS01G67340-cb003) [°C] | thermal shift delta Tm (LOC_OS01G70970-cb002) [°C] | thermal shift delta Tm (LOC_OS02G07810-cb001) [°C] | thermal shift delta Tm (LOC_OS02G08530-cb003) [°C] | thermal shift delta Tm (LOC_OS02G14120-cb001) [°C] | thermal shift delta Tm (LOC_OS02G17970-cb001) [°C] | thermal shift delta Tm (LOC_OS02G45750-cb003) [°C] | thermal shift delta Tm (LOC_OS02G54510-cb004) [°C] | thermal shift delta Tm (LOC_OS03G04050-cb001) [°C] | thermal shift delta Tm (LOC_OS03G12390-cb001) [°C] | thermal shift delta Tm (LOC_OS03G27990-cb004) [°C] | thermal shift delta Tm (LOC_OS03G50450-cb001) [°C] | thermal shift delta Tm (LOC_OS03G50810-cb003) [°C] | thermal shift delta Tm (LOC_OS04G35114-cb001) [°C] | thermal shift delta Tm (LOC_OS04G38480-cb003) [°C] | thermal shift delta Tm (LOC_OS04G41100-cb001) [°C] |
| --- | --- | --- | --- | --- | --- | --- | --- | --- | --- | --- | --- | --- | --- | --- | --- | --- | --- | --- | --- | --- |
| Cn1cc(-c2ccc3nnc(Sc4ccc5ncccc5c4)n3n2)cn1 | 0.37 | 0.34 | 1.28 | 0.23 | 0.43 | 0.3 | 0.16 | 1.1 | 1.81 | 0.07 | 0.93 | 0.23 | 0.63 | -0.22 | 0.45 | 0.82 | 0.32 | 0.81 | 1.04 | 0.48 |
| Cc1cc(N2CCOCC2)cc2[nH]c(-c3c(NC[C@@H](O)c4cccc(Cl)c4)cc[nH]c3=O)nc12 | 1.15 | 6.82 | -0.31 | 1.68 | 1.08 | 1.82 | 0.46 | 4.03 | 1.99 | 0.82 | 3.33 | 2.85 | 0.49 | 5.81 | 1.27 | 4.61 | 3.54 | 4.79 | -0.48 | 0.77 |
| C[C@H]1[C@H](C)CC[C@]2(C(=O)O)CC[C@]3(C)C(=CC[C@@H]4[C@@]5(C)C[C@@H](O)[C@H](O)[C@@](C)(CO)[C@@H]5CC[C@]43C)[C@H]12 [Asiatic Acid] | 2.35 | 0.45 | 0.54 | -0.01 | 0.72 | 0.06 | 0.83 | 0.74 | 0.58 | 0.33 | 0.12 | -0.04 | 0.11 | -0.01 | 0.08 | 0.19 | 0.31 | -0.09 | 0.96 | 0.3 |
| CC1(C)OC(=O)C=C[C@]2(C)[C@H]3CC[C@@]4(C)[C@H](c5ccoc5)OC(=O)[C@H]5O[C@]54[C@]3(C)C(=O)C[C@@H]12 [Obacunone] | 1.14 | 0.6 | 0.14 | 0.26 | 0.19 | 0.13 | 0.27 | 0.44 | 0.92 | 0.03 | 0.46 | -0.19 | 0.48 | 0.2 | 0.14 | 0.72 | 0.54 | -0.27 | 1.66 | 0.27 |
| NCC(=O)Nc1ccc(-n2nc(C(F)(F)F)cc2-c2ccc3c(ccc4ccccc43)c2)cc1 | 0.88 | 4.36 | 0.02 | 3.67 | -0.53 | 0.2 | 0.25 | 0.42 | 1.29 | -0.34 | -0.16 | -0.91 | 0.64 | 0.8 | -0.15 | 0.36 | 0.37 | -0.57 | 1.25 | 0.65 |
| N[C@@H]1CCCN(c2c(/C=C3\SC(=O)NC3=O)cccc2-c2ccccc2)C1 | 0.49 | -0.07 | 0.8 | -0.31 | -0.25 | 0.19 | 0.55 | 0.62 | -0.31 | -0.03 | 0.09 | -0.11 | 0.23 | -0.15 | 0.47 | 0.53 | 0.13 | 0.97 | 0.39 | 0.61 |
| Cc1ncc(-c2ccnc(Nc3ccc(S(C)(=O)=O)cc3)n2)n1C(C)C | 1.7 | 2.38 | 1.21 | 4.42 | 1.74 | 1.45 | 1.42 | 2.22 | 5.76 | 1.78 | 4.52 | 0.65 | 0.19 | 3.93 | 0.85 | 0.58 | 1.7 | 1.83 | 2.87 | 4.97 |
| O=c1cc(-c2cccc3c2Sc2ccccc2S3)oc(N2CCOCC2)c1 | 0.21 | 1.07 | 0.76 | 0.32 | -0.52 | -0.34 | 0.78 | 0.47 | 0.45 | 0.59 | 0.06 | -0.02 | 0.45 | 0.59 | -0.19 | -0.07 | 0.13 | -0.05 | 1.71 | 0.74 |
| CSc1cccc(Nc2ncc3cc(-c4c(Cl)cccc4Cl)c(=O)n(C)c3n2)c1 | 1.54 | 0.88 | 0.94 | 0.6 | 0.72 | 0.3 | 0.11 | 0.12 | 0.99 | -0.06 | 1.81 | 1.36 | 0.46 | 0.1 | 0.26 | 0.49 | 0.58 | 2.51 | 1.67 | 0.59 |
| CC1(C)C=Cc2c(ccc3c2OC[C@@H](c2ccc(O)cc2O)C3)O1 [Glabridin] | 0.87 | 2.93 | -0.87 | 3.61 | 0.86 | 1.29 | -0.38 | 0.24 | 0.34 | 0.51 | 0.34 | -0.24 | 0.88 | 0.93 | 0.6 | 0.36 | 0.74 | 0.79 | 1.12 | 0.7 |
| Cn1nccc1Nc1nccc(-c2ccn([C@H](CO)c3ccc(Cl)c(F)c3)c(=O)c2)n1 | 1.99 | -0.22 | 0.52 | 0 | 0.09 | 0.22 | -0.02 | 0.98 | 0.71 | -0.12 | 0.71 | 0.28 | 0.29 | 2.16 | 0.03 | 0.11 | -0.12 | 0.45 | 0.14 | 2.7 |
| C[C@@H](N)c1ccc(C(=O)Nc2ccnc3[nH]ccc23)cc1 | 0.44 | 1.35 | 0.79 | 0.61 | 0.47 | 0.39 | 0.79 | 0.76 | 4 | 1.28 | 1.52 | 0.39 | 0.7 | 0.27 | 0.76 | 0.85 | 0.77 | 1.23 | 2.01 | 0.85 |
